Source: PubChem BioAssay (NCI)
The panel holds about 83,000 compounds, 20% with a hit somewhere; the sample as a whole holds those more often.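 Testing used 96-well plates and a 48-hour single-concentration exposure. Example: -40 means 40% of the starting cells died.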 Values without a mark were called inactive. The source made the active and inactive calls. Rule for the calls: active = growth percent below 10; inactive = the rest.

How the values were obtained:
Test in all cases: NCI-60 one-dose screen, 48 h (100 = growth as untreated, 0 = no growth, -100 = all killed)
[1] = test system: NCI-H226 lung; conditions: 10 µM unless noted
[2] = test system: HOP-62 NSCLC; conditions: 10 µM unless noted
[3] = test system: NCI-H522 lung; conditions: 10 µM unless noted
[4] = test system: A549/ATCC NSCLC; conditions: 10 µM unless noted
[5] = test system: COLO 205 colon; conditions: 10 µM
[6] = test system: HT29 colon; conditions: 10 µM unless noted
[7] = test system: EKVX NSCLC; conditions: 10 µM unless noted
[8] = test system: UO-31 renal; conditions: 10 µM unless noted
[9] = test system: TK-10 renal; conditions: 10 µM unless noted
[10] = test system: ACHN renal; conditions: 10 µM unless noted
[11] = test system: CAKI-1 renal; conditions: 10 µM unless noted
[12] = test system: T-47D breast; conditions: 10 µM unless noted
[13] = test system: HOP-92 NSCLC; conditions: 10 µM unless noted
[14] = test system: MOLT-4 leukemia; conditions: 10 µM
[15] = test system: OVCAR-3 ovarian; conditions: 10 µM unless noted
[16] = test system: HS 578T breast; conditions: 10 µM unless noted
[17] = test system: NCI-H322M lung; conditions: 10 µM unless noted
[18] = test system: UACC-62 melanoma; conditions: 10 µM unless noted
[19] = test system: RPMI-8226 leukemia; conditions: 10 µM unless noted

`CC12CC[C@H](O)C=C1/C(=N/O)CC1C2CCC2(C)C1CC[C@@H]2O` (some centres undefined) gave a growth [1] of 97.1%, a growth [2] of 96.4% and a growth [3] of 90.1%. For the same compound, the growth [4] was 103%, the growth [5] was 115% and the growth [6] was 98%. The growth [7] was 89.6%, the growth [8] was 66.2% and the growth [9] was 102%. It also gave a growth [10] of 95.5%, a growth [11] of 84% and a growth [12] of 77.6%.

`O=C(O)C1(Br)CC12c1ccccc1-c1ccccc12` (centres undefined) was tested, and the growth [1] was 98.9%, the growth [13] was 100% and the growth [3] was 95.9%. For the same compound, the growth [4] was 98.4%, the growth [5] was 115% and the growth [7] was 116%. For the same compound, the growth [8] was 82.4%, the growth [9] was 88% and the growth [10] was 99%. For the same compound, the growth [14] was 86%, the growth [15] was 103% and the growth [16] was 110%. For the same compound, the growth [12] was 82.5%.

Work on `CO[C@@H]([CH2][Hg][S]C#N)[C@@H]([CH2][Hg][S]C#N)OC` yielded a growth [1] of 106%, a growth [17] of 101% and a growth [2] of 99.8%. It also gave a growth [13] of 76.2%, a growth [3] of 48.1% and a growth [4] of 102%. It also gave a growth [5] of 66.2%, a growth [6] of 79.4% and a growth [18] of 88.9%. The growth [7] was 112%, the growth [8] was 94.6% and the growth [9] was 133%. The growth [11] was 107%, the growth [14] was 101% and the growth [19] was 94.6%. The growth [15] was -100% (active), the growth [16] was 98.6% and the growth [12] was 116%.

`COc1ccc(CN2CCN(Cc3ccccc3)CC2)c(O)c1` showed a growth [17] of 92.3%, a growth [2] of 93.4% and a growth [13] of 87.9%. The growth [3] was 71.9%, the growth [4] was 97.4% and the growth [5] was 95.5%. For the same compound, the growth [6] was 87.7%, the growth [18] was 96.2% and the growth [8] was 68.7%. The growth [9] was 100%, the growth [10] was 87.5% and the growth [11] was 92.4%. It also gave a growth [14] of 83.7%, a growth [19] of 77.1% and a growth [15] of 81.1%. For the same compound, the growth [16] was 102% and the growth [12] was 84.7%.

Compound `CCOc1c(Cl)cc(CNC(C)C(O)c2ccccc2)cc1OC` (centres undefined) has a growth [17] of 92%, a growth [2] of 73.3% and a growth [13] of 27%. The growth [3] was 69.1%, the growth [4] was 29.3% and the growth [5] was 95%. The growth [6] was 53.1%, the growth [18] was 63.2% and the growth [8] was 92.6%. For the same compound, the growth [9] was 90.5%, the growth [10] was 76.8% and the growth [11] was 87.9%. It also gave a growth [19] of 71.7%, a growth [15] of 67.4% and a growth [16] of 67.5%.

For `COc1c(O)c2c3c(c1OC)-c1ccccc1CC3N(C)CC2` (centres undefined), the growth [17] was 96.1%, the growth [2] was 104% and the growth [13] was 110%. For the same compound, the growth [3] was 88.6%, the growth [4] was 103% and the growth [6] was 110%. The growth [18] was 94.9%, the growth [7] was 115% and the growth [8] was 89.9%. The growth [9] was 102%, the growth [10] was 105% and the growth [11] was 94.3%. It also gave a growth [14] of 83.6%, a growth [19] of 102% and a growth [15] of 109%. It also gave a growth [16] of 110% and a growth [12] of 100%.

With `C/C1=C/C(=O)O[C@@H]2C[C@@H](CC[C@H](C)/C=C\C=C\CC1)O[C@@](OCCc1ccccc1)([C@@H]1CSC(=O)N1)C2` the growth [17] was 27.8%, the growth [2] was -15.8% (active) and the growth [13] was -58.9% (active). For the same compound, the growth [3] was 7.26% (active), the growth [4] was 15.4% and the growth [5] was 5.64% (active). The growth [6] was 8.63% (active), the growth [18] was 24.3% and the growth [7] was 1.32% (active). The growth [8] was -62.5% (active), the growth [9] was -68.1% (active) and the growth [10] was 7.46% (active). For the same compound, the growth [11] was -74.3% (active), the growth [14] was 61.4% and the growth [19] was 46.7%. The growth [15] was -48.7% (active), the growth [16] was -2.84% (active) and the growth [12] was 61%.

In the case of `C[C@]12C[C@H](O)[C@H]3[C@@H](CCC4=CC(=O)CC[C@@]43C)[C@@H]1CC[C@@H]2O`, the growth [17] is reported as 110%, the growth [2] is reported as 105% and the growth [13] is reported as 95.5%. For the same compound, the growth [5] was 99.8%, the growth [18] was 98.5% and the growth [7] was 94.8%. For the same compound, the growth [8] was 77.7%, the growth [10] was 101% and the growth [11] was 88%. For the same compound, the growth [19] was 98.3%, the growth [15] was 112% and the growth [16] was 105%. For the same compound, the growth [12] was 105%.

In the case of `CC1([N+](=O)[O-])COP(=O)(Nc2ccc(F)cc2)OC1` (centres undefined), the growth [1] is reported as 101%, the growth [13] is reported as 118% and the growth [3] is reported as 89.4%. It also gave a growth [18] of 109%, a growth [7] of 115% and a growth [8] of 73.9%. It also gave a growth [9] of 95.1%, a growth [10] of 98.8% and a growth [11] of 107%. It also gave a growth [14] of 83%, a growth [15] of 104% and a growth [16] of 103%. The growth [12] was 82.9%.

Compound `COc1cc(C2CC(=O)Nc3nc(N)[se]c32)c(OC)c2c1OCO2` (centres undefined) has a growth [17] of 22.6%, a growth [13] of 105% and a growth [3] of 99.1%. It also gave a growth [4] of 58.9%, a growth [5] of 112% and a growth [18] of 99.3%. It also gave a growth [7] of 94.4%, a growth [9] of 109% and a growth [10] of 99.1%. For the same compound, the growth [11] was 89.8%, the growth [14] was 117% and the growth [19] was 119%. The growth [16] was 91.2% and the growth [12] was 89%.

Compound `CCCCOC(=O)c1ccccc1C(=O)O.CCCCOC(=O)c1ccccc1C(=O)O.[Cu+2]` has a growth [17] of 104%, a growth [2] of 127% and a growth [3] of 95%. For the same compound, the growth [4] was 103%, the growth [5] was 101% and the growth [6] was 107%. It also gave a growth [18] of 111%, a growth [8] of 96.5% and a growth [9] of 107%. The growth [10] was 112%, the growth [11] was 113% and the growth [14] was 96.8%. For the same compound, the growth [15] was 110%, the growth [16] was 97.3% and the growth [12] was 104%.

For `N#[N+]c1nc2nc(N)[nH]c(=O)c2[nH]1`, the growth [1] was 98%, the growth [13] was 93.2% and the growth [3] was 94.8%. For the same compound, the growth [4] was 89.8%, the growth [5] was 103% and the growth [6] was 104%. It also gave a growth [18] of 97.7%, a growth [7] of 100% and a growth [8] of 72%. For the same compound, the growth [9] was 90%, the growth [10] was 99.6% and the growth [14] was 103%. The growth [19] was 97%, the growth [15] was 113% and the growth [16] was 92.9%. The growth [12] was 100%.

`Cc1nnc([S-])s1.[Au+].c1ccc([PH+](c2ccccc2)c2ccccc2)cc1` was tested, and the growth [17] was 84.2%, the growth [2] was 28.2% and the growth [13] was -76.6% (active). The growth [3] was -75.3% (active), the growth [4] was 74.6% and the growth [6] was 12%. For the same compound, the growth [18] was -31% (active), the growth [7] was 56.4% and the growth [8] was -3.87% (active). The growth [9] was -61.5% (active), the growth [10] was -89.4% (active) and the growth [11] was -26.8% (active). For the same compound, the growth [14] was -9.08% (active), the growth [19] was -1.82% (active) and the growth [15] was -96.3% (active). The growth [16] was 30.8% and the growth [12] was -40.2% (active).

In the case of `ClCCN(CCCl)c1nc(Cl)c(C2CC(c3ccc(Cl)cc3)=NN2c2cc(Cl)cc(Cl)c2)s1` (centres undefined), the growth [1] is reported as 99.9%, the growth [17] is reported as 102% and the growth [2] is reported as 98.4%. The growth [3] was 80%, the growth [4] was 97.7% and the growth [5] was 105%. It also gave a growth [6] of 94.4%, a growth [18] of 82.7% and a growth [7] of 102%. The growth [8] was 91.3%, the growth [9] was 109% and the growth [10] was 106%. For the same compound, the growth [11] was 82.9%, the growth [14] was 95% and the growth [16] was 89.7%. The growth [12] was 98.8%.
